Measurements published in PubChem BioAssay (NCI).
Where “and” joins values, the source holds several entries; their conditions need not be identical. Identical values can stand only once. About 83,000 compounds went through this panel and 20% of them were active in at least one assay; those are over-represented in the sample as a whole.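 Cell lines were cultured in 96-well plates, exposed to a single compound concentration, and assessed for percent growth 48 hours later.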 A number with no mark means an inactive call. Calls of active or inactive are those of the source. The calls were made as follows: active = growth percent below 10; inactive = the rest.

Tests used:
Assay in all cases: NCI-60 one-dose screen, 48 h (100 = growth as untreated, 0 = no growth, -100 = all killed)
[1] = tested on: SR leukemia
[2] = tested on: RPMI-8226 leukemia
[3] = tested on: OVCAR-8 ovarian
[4] = tested on: OVCAR-5 ovarian
[5] = tested on: OVCAR-4 ovarian
[6] = tested on: SK-OV-3 ovarian
[7] = tested on: IGROV1 ovarian
[8] = tested on: OVCAR-3 ovarian
[9] = tested on: HS 578T breast
[10] = tested on: NCI/ADR-RES ovarian

CCCCC1=C(Br)C(=O)c2nc(C)ccc2C1=O showed a growth ([1]; 10 µM unless noted) of 21.8%, a growth ([2]; 10 µM unless noted) of 58.5% and a growth ([3]; 10 µM unless noted) of 88.3%. It also gave a growth ([4]; 10 µM unless noted) of 102%, a growth ([5]; 10 µM unless noted) of 75.5% and a growth ([6]; 10 µM unless noted) of 95%. It also gave a growth ([7]; 10 µM unless noted) of 83.9%, a growth ([8]; 10 µM unless noted) of 48.5% and a growth ([9]; 10 µM unless noted) of 90.9%. For the same compound, the growth ([10]; 10 µM unless noted) was 100%.
CCN1CCN(C(=O)[C@]23CC[C@@H](C)[C@H](C)[C@@H]2C2=CC[C@@H]4[C@@]5(C)CCC(=O)C(C)(C)[C@@H]5CC[C@@]4(C)[C@]2(C)CC3)CC1 was tested, and the growth ([1]; 10 µM unless noted) was -13.4% (active), the growth ([2]; 10 µM unless noted) was -34.4% (active) and the growth ([3]; 10 µM unless noted) was 16.5%. The growth ([4]; 10 µM unless noted) was -3.73% (active), the growth ([5]; 10 µM unless noted) was 18% and the growth ([6]; 10 µM unless noted) was 16.2%. For the same compound, the growth ([7]; 10 µM unless noted) was 14.7%, the growth ([8]; 10 µM unless noted) was 16.6% and the growth ([9]; 10 µM unless noted) was -1.77% (active). For the same compound, the growth ([10]; 10 µM unless noted) was 9.16% (active).
With COc1ccc(Oc2nc(Nc3ccc(N4CCOCC4)cc3)ncc2NC(=O)c2cccc(C(F)(F)F)c2)cc1 the growth ([1]; 10 µM unless noted) was 35.7%, the growth ([2]; 10 µM unless noted) was 59.8% and the growth ([3]; 10 µM unless noted) was 78.5%. It also gave a growth ([4]; 10 µM unless noted) of 111%, a growth ([5]; 10 µM unless noted) of 96.4% and a growth ([6]; 10 µM unless noted) of 85.7%. The growth ([7]; 10 µM unless noted) was 88.5%, the growth ([8]; 10 µM unless noted) was 82.7% and the growth ([9]; 10 µM unless noted) was 91.4%. The growth ([10]; 10 µM unless noted) was 79.7%.
Work on CCNC(=O)Nc1ncccc1OCc1ccc(F)cc1 yielded a growth ([1]; 10 µM unless noted) of 105%, a growth ([2]; 10 µM unless noted) of 106% and a growth ([3]; 10 µM unless noted) of 109%. For the same compound, the growth ([4]; 10 µM unless noted) was 92.4%, the growth ([5]; 10 µM unless noted) was 96.4% and the growth ([6]; 10 µM unless noted) was 94.2%. The growth ([7]; 10 µM unless noted) was 102%, the growth ([8]; 10 µM unless noted) was 102% and the growth ([9]; 10 µM unless noted) was 112%. The growth ([10]; 10 µM unless noted) was 93.4%.
For CC(=O)/C=C/c1ccc(N(C)Cc2ccc(C(C)(C)C)cc2)cc1, the growth ([1]; 10 µM) was 80.4%, the growth ([1]; 100 µM) was -29.5% (active) and the growth ([2]; 10 µM) was 78.2%. The growth ([2]; 100 µM) was -49.8% (active), the growth ([4]; 10 µM) was 102% and the growth ([4]; 100 µM) was -72% (active). For the same compound, the growth ([5]; 10 µM) was 85.2%, the growth ([5]; 100 µM) was -68.9% (active) and the growth ([6]; 10 µM) was 98.4%. For the same compound, the growth ([6]; 100 µM) was -29.8% (active), the growth ([7]; 10 µM) was 99% and the growth ([7]; 100 µM) was 1.66% (active). The growth ([9]; 10 µM) was 87.1%, the growth ([9]; 100 µM) was -33.3% (active) and the growth ([10]; 10 µM) was 86.1%. The growth ([10]; 100 µM) was -60.1% (active).
In the case of COc1cc(F)c(/C=C/c2cc(/C=C/c3cc(OC)c(OC)cc3F)n(-c3cc(F)cc(F)c3)n2)cc1OC, the growth ([1]; 10 µM unless noted) is reported as 8.98% (active), the growth ([2]; 10 µM unless noted) is reported as 18% and the growth ([3]; 10 µM unless noted) is reported as 36.6%. The growth ([4]; 10 µM unless noted) was 51.4%, the growth ([5]; 10 µM unless noted) was 49.9% and the growth ([6]; 10 µM unless noted) was 108%. It also gave a growth ([7]; 10 µM unless noted) of 88.6%, a growth ([8]; 10 µM unless noted) of 24.2% and a growth ([9]; 10 µM unless noted) of 38%. For the same compound, the growth ([10]; 10 µM unless noted) was 12%.
Cc1ccc(-c2nc3nc(-c4ccc(Cl)cc4)nc(N4CCCNCC4)c3o2)cc1 was tested, and the growth ([1]; 10 µM unless noted) was -44.9% (active), the growth ([2]; 10 µM unless noted) was -48.7% (active) and the growth ([3]; 10 µM unless noted) was -58.7% (active). For the same compound, the growth ([4]; 10 µM unless noted) was -98.5% (active), the growth ([5]; 10 µM unless noted) was -83.5% (active) and the growth ([6]; 10 µM unless noted) was 117%. For the same compound, the growth ([7]; 10 µM unless noted) was -83.8% (active), the growth ([8]; 10 µM unless noted) was -95.5% (active) and the growth ([9]; 10 µM unless noted) was -50.8% (active). The growth ([10]; 10 µM unless noted) was -66.9% (active).
Work on S=c1nc(CS)[nH]c2ccccc12 yielded a growth ([1]; 10 µM unless noted) of 101%, a growth ([2]; 10 µM unless noted) of 102% and a growth ([3]; 10 µM unless noted) of 90.9%. The growth ([4]; 10 µM unless noted) was 102%, the growth ([5]; 10 µM unless noted) was 94.3% and the growth ([6]; 10 µM unless noted) was 100%. It also gave a growth ([7]; 10 µM unless noted) of 85.7%, a growth ([8]; 10 µM unless noted) of 106% and a growth ([9]; 10 µM unless noted) of 94.1%. It also gave a growth ([10]; 10 µM unless noted) of 101%.
For CCN1C(=O)/C(=c2\sc3n(c2=O)C2C(NN=3)N(CC)C(=O)N2CC)c2ccccc21 (stereo unspecified), the growth ([1]; 10 µM unless noted) was 15.3%, the growth ([2]; 10 µM unless noted) was 50.8% and the growth ([3]; 10 µM unless noted) was 31.8%. It also gave a growth ([4]; 10 µM unless noted) of 54.2%, a growth ([5]; 10 µM unless noted) of 49.5% and a growth ([6]; 10 µM unless noted) of 54.5%. For the same compound, the growth ([7]; 10 µM unless noted) was 29%, the growth ([8]; 10 µM unless noted) was -19% (active) and the growth ([9]; 10 µM unless noted) was 24.4%. For the same compound, the growth ([10]; 10 µM unless noted) was 5.59% (active).
COc1ccc(C(=O)/C=C/c2ccc(OCc3cccc(C(F)(F)F)c3)c(OC)c2)cc1OC was tested, and the growth ([1]; 10 µM) was 36.8%, the growth ([1]; 100 µM) was 5.42% (active) and the growth ([2]; 10 µM) was 29.7%. For the same compound, the growth ([2]; 100 µM) was -0.397% (active), the growth ([3]; 10 µM) was 67.1% and the growth ([3]; 100 µM) was 4.75% (active). It also gave a growth ([4]; 10 µM) of 109%, a growth ([4]; 100 µM) of 51.5% and a growth ([5]; 10 µM) of 74.9%. It also gave a growth ([5]; 100 µM) of 20.3%, a growth ([6]; 10 µM) of 88.7% and a growth ([6]; 100 µM) of 20%. The growth ([7]; 10 µM) was 93.6%, the growth ([7]; 100 µM) was 5.18% (active) and the growth ([8]; 10 µM) was 79.8%. For the same compound, the growth ([8]; 100 µM) was -10.3% (active), the growth ([9]; 10 µM) was 98.2% and the growth ([9]; 100 µM) was 11.6%. For the same compound, the growth ([10]; 10 µM) was 71.4% and the growth ([10]; 100 µM) was -6.47% (active).
For Nc1ccc(S(=O)(=O)c2ccc(N)cc2)cc1, the growth ([1]; 10 µM unless noted) was 99.7% and 121%, the growth ([2]; 10 µM unless noted) was 96.7% and 85.4% and the growth ([3]; 10 µM unless noted) was 97.2% and 93.1%. The growth ([4]; 10 µM unless noted) was 104% and 96.4%, the growth ([5]; 10 µM unless noted) was 111% and 117% and the growth ([6]; 10 µM unless noted) was 118% and 102%. The growth ([7]; 10 µM unless noted) was 108% and 61%, the growth ([8]; 10 µM unless noted) was 121% and 112% and the growth ([9]; 10 µM unless noted) was 106% and 96.8%. For the same compound, the growth ([10]; 10 µM unless noted) was 101% and 97.2%.
